Experimental data reported in the antibiotic and cytotoxicity screens of Wong et al. (2023).
Out of some 39,000 compounds screened, about 3,300 (8.5%) were called active. Only a selection was taken, and actives are over-represented in it overall.

system: HepG2; test: cytotoxicity call (relative viability < 0.9); settings: 10 µM

| Structure (SMILES) | cytotoxicity call |
| --- | --- |
| COC1=C(OC)C(=O)C(CCCCCCCCCCO)=C(C)C1=O | active |
| C[C@H](CO)N1C[C@H](C)[C@@H](CN(C)C(=O)Nc2ccc(-c3ccccc3)cc2)OCc2ccccc2-c2c(n(C)c3ccccc23)C1=O | inactive |
| C[C@@H]1CN([C@@H](C)CO)C(=O)Cc2cc(NC(=O)CCCCCC(=O)Nc3ccccc3N)ccc2O[C@@H]1CN(C)Cc1ccccc1 | inactive |
| Cc1noc(C)c1NC(=O)Nc1ccc2c(c1)C(=O)N([C@H](C)CO)C[C@H](C)[C@@H](CN(C)Cc1ccc(Cl)c(Cl)c1)OCCCC[C@@H](C)O2 | inactive |
| C[C@@H]1CN([C@@H](C)CO)C(=O)Cc2cc(NC(=O)Nc3ccc4c(c3)OCO4)ccc2O[C@H]1CN(C)S(C)(=O)=O | inactive |
| C[C@H](CO)N1C[C@H](C)[C@H](CN(C)C(=O)Nc2ccc(F)cc2)Oc2ccc(NS(C)(=O)=O)cc2CC1=O | inactive |
| COc1cccc(S(=O)(=O)Nc2ccc3c(c2)C(=O)N(C)C[C@H](OC)[C@@H](C)CN(C(=O)Cc2cccnc2)[C@@H](C)CO3)c1 | inactive |
| C[C@@H]1CN([C@H](C)CO)C(=O)c2cccc(NC(=O)Nc3cccc4ccccc34)c2O[C@H]1CN(C)C(=O)Nc1ccc(C(F)(F)F)cc1 | inactive |
| C[C@H]1CN([C@@H](C)CO)C(=O)Cc2cc(NC(=O)Nc3ccc(C(F)(F)F)cc3)ccc2O[C@@H]1CN(C)C(=O)Nc1ccccc1 | inactive |
| C[C@H](CO)N1C[C@H](C)[C@@H](CN(C)CC2CC2)OCCCC[C@H](C)Oc2ccc(NC(=O)Nc3cccc4ccccc34)cc2C1=O | inactive |
| Cc1ccc(S(=O)(=O)Nc2ccc3c(c2)C(=O)N([C@H](C)CO)C[C@H](C)[C@@H](CN(C)S(=O)(=O)c2ccc(Cl)cc2)OCCCC[C@@H](C)O3)cc1 | active |
| CC(C)(C)S(=O)N1Cc2cc(C(=O)N3CCN(Cc4ccccc4)CC3)nc(-c3cccc(C#CCC4CCCC4)c3)c2[C@H]1CCO (stereo partly specified) | active |
| C[C@@H]1CN([C@@H](C)CO)C(=O)Cc2cc(NS(C)(=O)=O)ccc2O[C@H]1CN(C)S(=O)(=O)c1ccccc1 | inactive |
| C[C@H](CO)N1C[C@H](C)[C@H](CN(C)Cc2ccc(Cl)c(Cl)c2)Oc2ccc(NS(=O)(=O)c3ccc(Cl)cc3)cc2CC1=O | active |
| CCc1cc(=O)oc2c(C)c(O[C@@H]3O[C@H](CO)[C@@H](O)[C@H](O)[C@H]3O)ccc12 | inactive |
| CNC(=O)c1cnc2n1CCN(Cc1nccn1C)C2 | inactive |
| CN(C)CC#Cc1ccc([C@@H]2[C@@H](CO)N3C(=O)CN(C(=O)CN(C)C)C[C@@H]23)cc1 | inactive |
| COc1ccc(S(=O)(=O)N(C)C[C@@H]2Oc3c(NS(=O)(=O)c4ccccc4)cccc3C(=O)N([C@H](C)CO)C[C@@H]2C)cc1 | inactive |
| C[C@@H]1CCCCO[C@@H](CN(C)S(=O)(=O)c2ccc(Cl)cc2)[C@H](C)CN([C@H](C)CO)C(=O)c2cc(NS(=O)(=O)c3ccc(Cl)cc3)ccc2O1 | active |
| C/C1=C2/[N]([Co+][OH])[C@H]([C@H](CC(N)=O)[C@@]2(C)CCC(=O)NC[C@@H](C)OP(=O)(O)O[C@H]2[C@@H](O)[C@@H](n3cnc4cc(C)c(C)cc43)O[C@@H]2CO)[C@]2(C)N=C(/C(C)=C3N=C(/C=C4N=C1[C@@H](CCC(N)=O)C/4(C)C)[C@@H](CCC(N)=O)[C@]\3(C)CC(N)=O)[C@@H](CCC(N)=O)[C@]2(C)CC(N)=O | active |
| CO[C@H]1CN(C)C(=O)c2cc(NS(=O)(=O)CC(F)(F)F)ccc2OC[C@H](C)N(C(=O)c2ccc3c(c2)OCO3)C[C@H]1C | inactive |
| C[C@H]1CN([C@@H](C)CO)C(=O)CCCn2nncc2CO[C@H]1CN(C)S(=O)(=O)c1ccc(C#N)cc1 | inactive |
| C[C@H](CO)N1C[C@H](C)[C@H](CN(C)Cc2ccc(C(=O)Nc3ccccc3N)cc2)Oc2ccc(NC(=O)Nc3ccc4c(c3)OCO4)cc2CC1=O | inactive |
| C[C@@H]1CN([C@@H](C)CO)C(=O)Cc2cc(NC(=O)c3ccncc3)ccc2O[C@H]1CN(C)Cc1ccc(Oc2ccccc2)cc1 | active |

| Structure (SMILES) | cytotoxicity call |
| --- | --- |
| Cc1noc(C)c1NC(=O)Nc1ccc2c(c1)C(=O)N([C@@H](C)CO)C[C@@H](C)[C@H](CN(C)C(=O)Nc1cccc3ccccc13)O2 | inactive |
| Cn1nc(C(=O)O)c2ccccc2c1=O | inactive |
| COc1ccc(C=CC(=O)c2ccc(O)cc2O)cc1 | inactive |
| COc1ccc(NC(=O)N(C)C[C@H]2OCCCC[C@H](C)Oc3ccc(NC(=O)CCC(F)(F)F)cc3C(=O)N([C@H](C)CO)C[C@@H]2C)cc1 | inactive |
| COc1ccc(S(=O)(=O)N[C@@H]2C=C[C@H](CC(=O)N3CCN(c4ccccc4)CC3)O[C@@H]2CO)cc1 | inactive |
| C[C@@H]1CCCCO[C@H](CN(C)Cc2ccc(C(=O)Nc3ccccc3N)cc2)[C@@H](C)CN([C@H](C)CO)C(=O)c2cc(NS(=O)(=O)c3ccccc3)ccc2O1 | inactive |
| COc1ccc(S(=O)(=O)N(C)C[C@H]2Oc3c(NC(=O)C4CCOCC4)cccc3C(=O)N([C@@H](C)CO)C[C@@H]2C)cc1 | inactive |
| C[C@@H]1CN([C@@H](C)CO)C(=O)c2cccc(NC(=O)c3ccc(-c4nccs4)cc3)c2O[C@@H]1CN(C)Cc1ccc(Oc2ccccc2)cc1 | inactive |
| C[C@H]1CN([C@@H](C)CO)C(=O)Cc2cc(N(C)C)ccc2O[C@@H]1CN(C)S(=O)(=O)c1cn(C)cn1 | inactive |
| CCOC(=O)N(C)C[C@H]1OCc2cn(nn2)CCCC(=O)N([C@@H](C)CO)C[C@H]1C | inactive |
| COc1ccccc1C(=O)Nc1ccc2c(c1)C(=O)N(C)[C@@H]1CC[C@@H](CC(=O)NCc3ccc(Cl)c(Cl)c3)O[C@H]1CO2 | inactive |
| Cc1ccc(S(=O)(=O)N(C)C[C@@H]2OCCCC[C@@H](C)Oc3ccc(NC(=O)Nc4c(C)noc4C)cc3C(=O)N([C@@H](C)CO)C[C@@H]2C)cc1 | inactive |
| COc1cc2c(cc1OC)CN(C(=O)[C@@H]1[C@H]3C(=O)O[C@H](c4ccccc4)[C@H](c4ccccc4)N3[C@H](c3ccc(O)cc3)[C@@]13C(=O)Nc1ccccc13)CC2 | inactive |
| C[C@@H]1CCCCO[C@H](CN(C)Cc2ccncc2)[C@H](C)CN([C@H](C)CO)C(=O)c2cc(NS(=O)(=O)c3ccc(Cl)cc3)ccc2O1 | inactive |
| Cc1ccc(S(=O)(=O)N(C)C[C@H]2OCCCC[C@H](C)Oc3ccc(NS(=O)(=O)c4ccc(F)cc4)cc3C(=O)N([C@H](C)CO)C[C@@H]2C)cc1 | inactive |
| C[C@@H]1CN([C@H](C)CO)C(=O)c2cc(NC(=O)CCN3CCOCC3)ccc2O[C@@H]1CN(C)C(=O)Nc1ccc2c(c1)OCO2 | inactive |
| C[C@H](CO)N1C[C@H](C)[C@@H](CN(C)Cc2ccccc2)OCCCC[C@H](C)Oc2ccc(NS(=O)(=O)c3cccs3)cc2C1=O | inactive |
| COc1ccc(CN(C)C[C@H]2OCCCC[C@H](C)Oc3ccc(NC(=O)Nc4ccc5c(c4)OCO5)cc3C(=O)N([C@H](C)CO)C[C@@H]2C)cc1 | inactive |
| Cc1ccc(S(=O)(=O)Nc2ccc3c(c2)C(=O)N([C@@H](C)CO)C[C@@H](C)[C@H](CN(C)Cc2ccc(Cl)c(Cl)c2)O3)cc1 | inactive |
| C[C@@H]1CN([C@@H](C)CO)C(=O)c2cc(C#C[C@@H](C)O)cnc2O[C@H]1CN(C)C(=O)CN1CCOCC1 | inactive |
| O=C(CCCCCNC(=O)OCc1ccc(CO[C@H]2C[C@@H](C3CCCCC3)C=C(C(=O)N3CCN(Cc4ccccc4)CC3)O2)cc1)NO | inactive |
| CCn1cc(-c2ccc3ccccc3n2)c(=S)c2ccccc21 | active |
| NCC(=O)OCc1ccccc1 | inactive |
| C[C@@H]1CN([C@H](C)CO)C(=O)c2cc(NC(=O)C3CCCCC3)ccc2O[C@@H](C)CCCCO[C@H]1CN(C)Cc1ccc(Cl)c(Cl)c1 | active |

| Structure (SMILES) | cytotoxicity call |
| --- | --- |
| CC(C)Cc1ccc(C(C)C(=O)O)cc1 (stereo unspecified) | inactive |
| C[C@H](CO)N1C[C@H](C)[C@H](CN(C)Cc2ccc(-c3ccccc3)cc2)Oc2ccc(NC(=O)Nc3ccccc3)cc2C1=O | inactive |
| COc1ccc(S(=O)(=O)N(C)C[C@@H]2Oc3ccc(NC(=O)Nc4c(C)noc4C)cc3CC(=O)N([C@H](C)CO)C[C@@H]2C)cc1 | inactive |
| CC1CCN(S(=O)(=O)c2c[nH]cn2)CC1 | inactive |
| C[C@@H]1CN([C@H](C)CO)C(=O)c2cccc(NC(=O)Nc3cccc4ccccc34)c2O[C@@H]1CN(C)C(=O)Nc1ccc(C(F)(F)F)cc1 | active |
| COc1cccc(S(=O)(=O)Nc2ccc3c(c2)[C@H]2C[C@@H](CC(=O)NCc4ccccc4F)O[C@H](CO)[C@H]2O3)c1 | inactive |
| COc1ccc(C#Cc2ccc3c(c2)[C@]2(C(=O)N3)[C@H](C(=O)N3CCCCCCC3)[C@H]3C(=O)O[C@H](c4ccccc4)[C@H](c4ccccc4)N3[C@@H]2c2ccc(O)cc2)cc1 | active |
| COc1cccc(NC(=O)N(C)C[C@H]2Oc3cc(C#CC4(O)CCCC4)ccc3S(=O)(=O)N([C@@H](C)CO)C[C@H]2C)c1 | inactive |
| COc1ccc2[nH]cc(CCNC(C)=O)c2c1 | inactive |
| C[C@@H]1CCCCO[C@H](CN(C)Cc2ccc(C(F)(F)F)cc2)[C@@H](C)CN([C@H](C)CO)C(=O)c2cc(NS(=O)(=O)c3cccs3)ccc2O1 | inactive |
| CC1=CC(=O)C2=C(C)CCC3C(C)C(=O)OC3C12 (stereo unspecified) | inactive |
| Cc1cc(-c2ccc(NN=C3C=Cc4c(S(=O)(=O)O)cc(S(=O)(=O)O)c(N)c4C3=O)c(C)c2)ccc1NN=C1C=Cc2c(S(=O)(=O)O)cc(S(=O)(=O)O)c(N)c2C1=O | active |
| COc1ccc(S(=O)(=O)Nc2ccc3c(c2)C(=O)N([C@@H](C)CO)C[C@H](C)[C@@H](CN(C)Cc2ccc(Cl)c(Cl)c2)O3)cc1 | inactive |
| NCC[C@@H]1CC[C@@H](NC(=O)C2CC2)[C@H](CO)O1 | inactive |
| C[C@@H]1CCCCO[C@H](CN(C)Cc2ccc(C(F)(F)F)cc2)[C@H](C)CN([C@@H](C)CO)C(=O)c2cc(NC(=O)CCCN(C)C)ccc2O1 | active |
| Cc1ccc(S(=O)(=O)N(C)C[C@H]2Oc3c(NC(=O)c4cnccn4)cccc3C(=O)N([C@@H](C)CO)C[C@@H]2C)cc1 | inactive |
| C[C@H](CO)N1C[C@H](C)[C@H](CN(C)CC2CCCCC2)OCCCC[C@H](C)Oc2ccc(NC(=O)Nc3ccc(F)cc3)cc2C1=O | active |
| C[C@@H]1CN([C@H](C)CO)S(=O)(=O)c2ccc(C#CC3CC3)cc2O[C@H]1CN(C)C(=O)C1CCCCC1 | inactive |
| COCC(=O)N1C[C@H](C)[C@H](OC)CN(C)C(=O)c2cc(NC(=O)Nc3ccccc3)ccc2OC[C@H]1C | inactive |
| Cc1ccc(S(=O)(=O)N(C)C[C@H]2OCCCC[C@H](C)Oc3ccc(NS(=O)(=O)c4ccc(Cl)cc4)cc3C(=O)N([C@@H](C)CO)C[C@@H]2C)cc1 | active |
| Cc1cccc(C)c1Nc1nc2c(C)cc(C)c(C)c2s1 | inactive |
| CN1CCN(C(=O)C[C@H]2CC[C@@H]3[C@@H](COc4ccc(NC(=O)c5cscn5)cc4C(=O)N3C)O2)CC1 | inactive |
| O=C(C[C@H]1CC[C@H]2[C@@H](COC[C@@H](O)CN2S(=O)(=O)c2ccc(F)cc2)O1)N1CCc2ccccc2C1 | inactive |
